Assay results as given in ChEMBL document CHEMBL1961873, “Compounds: GSK PKIS; Assays: Nanosyn kinase panel” (2012).

Columns and labels:
[1] = target: T1, Serine/threonine-protein kinase D2 (Homo sapiens) (UniProt Q9BZL6); conditions: at 1 µM;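 note: mean value of PRKD2 inhibition, from the GSK PKIS screening panel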
T1 sequence (whole entry): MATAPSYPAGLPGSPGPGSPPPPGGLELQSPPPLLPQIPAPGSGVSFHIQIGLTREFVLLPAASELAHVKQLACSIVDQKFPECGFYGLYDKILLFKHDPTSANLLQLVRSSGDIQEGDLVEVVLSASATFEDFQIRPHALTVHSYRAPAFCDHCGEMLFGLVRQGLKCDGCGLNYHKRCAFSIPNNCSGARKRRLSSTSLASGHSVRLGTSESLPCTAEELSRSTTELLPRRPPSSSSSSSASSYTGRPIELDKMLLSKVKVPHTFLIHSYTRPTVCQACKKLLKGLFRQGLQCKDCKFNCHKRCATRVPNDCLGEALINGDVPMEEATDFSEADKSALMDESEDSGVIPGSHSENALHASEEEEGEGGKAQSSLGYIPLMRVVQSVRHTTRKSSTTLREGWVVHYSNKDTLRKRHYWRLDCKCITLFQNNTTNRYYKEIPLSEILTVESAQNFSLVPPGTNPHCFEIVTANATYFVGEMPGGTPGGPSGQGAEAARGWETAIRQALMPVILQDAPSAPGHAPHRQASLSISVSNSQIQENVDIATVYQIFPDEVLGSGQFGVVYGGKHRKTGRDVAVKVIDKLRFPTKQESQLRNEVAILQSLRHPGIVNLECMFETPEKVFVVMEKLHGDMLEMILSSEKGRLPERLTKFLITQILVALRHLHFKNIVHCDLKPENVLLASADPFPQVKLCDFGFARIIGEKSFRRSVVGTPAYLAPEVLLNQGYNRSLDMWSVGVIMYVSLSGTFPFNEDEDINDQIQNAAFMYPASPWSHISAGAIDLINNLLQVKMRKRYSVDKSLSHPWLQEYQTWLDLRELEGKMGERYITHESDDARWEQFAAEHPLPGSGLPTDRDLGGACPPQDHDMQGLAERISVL

[2] = target: T2, Serine/threonine-protein kinase D3 (Homo sapiens) (UniProt O94806); conditions: at 0.1 µM
T2 sequence (whole entry): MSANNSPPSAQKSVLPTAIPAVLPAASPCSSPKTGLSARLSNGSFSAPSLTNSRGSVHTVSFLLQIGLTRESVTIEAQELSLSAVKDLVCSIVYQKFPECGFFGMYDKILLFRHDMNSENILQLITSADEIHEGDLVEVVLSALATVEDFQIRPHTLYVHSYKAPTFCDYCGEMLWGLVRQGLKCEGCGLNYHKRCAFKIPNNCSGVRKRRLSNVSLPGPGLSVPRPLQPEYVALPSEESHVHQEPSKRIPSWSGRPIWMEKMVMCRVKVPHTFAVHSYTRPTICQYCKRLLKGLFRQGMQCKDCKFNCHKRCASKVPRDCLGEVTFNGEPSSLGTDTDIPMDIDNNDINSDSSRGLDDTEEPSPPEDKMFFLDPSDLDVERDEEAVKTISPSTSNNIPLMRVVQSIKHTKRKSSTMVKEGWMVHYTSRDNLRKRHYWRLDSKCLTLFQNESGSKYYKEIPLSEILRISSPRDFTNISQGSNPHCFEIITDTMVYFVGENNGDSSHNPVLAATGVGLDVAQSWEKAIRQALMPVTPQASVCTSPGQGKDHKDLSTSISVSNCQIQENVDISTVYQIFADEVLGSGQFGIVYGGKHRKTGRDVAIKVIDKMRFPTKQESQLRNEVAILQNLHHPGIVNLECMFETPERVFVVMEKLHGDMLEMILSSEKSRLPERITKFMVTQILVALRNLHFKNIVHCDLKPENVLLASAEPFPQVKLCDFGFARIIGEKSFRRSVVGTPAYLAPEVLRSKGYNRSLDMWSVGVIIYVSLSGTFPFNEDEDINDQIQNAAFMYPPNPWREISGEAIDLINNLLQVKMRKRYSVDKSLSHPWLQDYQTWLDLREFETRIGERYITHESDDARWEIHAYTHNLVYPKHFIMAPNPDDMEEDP

[3] = target: T2, Serine/threonine-protein kinase D3 (Homo sapiens); conditions: at 1 µM
[4] = target: T3, cGMP-dependent protein kinase 1 (Homo sapiens) (UniProt Q13976); conditions: at 0.1 µM
T3 sequence (whole entry): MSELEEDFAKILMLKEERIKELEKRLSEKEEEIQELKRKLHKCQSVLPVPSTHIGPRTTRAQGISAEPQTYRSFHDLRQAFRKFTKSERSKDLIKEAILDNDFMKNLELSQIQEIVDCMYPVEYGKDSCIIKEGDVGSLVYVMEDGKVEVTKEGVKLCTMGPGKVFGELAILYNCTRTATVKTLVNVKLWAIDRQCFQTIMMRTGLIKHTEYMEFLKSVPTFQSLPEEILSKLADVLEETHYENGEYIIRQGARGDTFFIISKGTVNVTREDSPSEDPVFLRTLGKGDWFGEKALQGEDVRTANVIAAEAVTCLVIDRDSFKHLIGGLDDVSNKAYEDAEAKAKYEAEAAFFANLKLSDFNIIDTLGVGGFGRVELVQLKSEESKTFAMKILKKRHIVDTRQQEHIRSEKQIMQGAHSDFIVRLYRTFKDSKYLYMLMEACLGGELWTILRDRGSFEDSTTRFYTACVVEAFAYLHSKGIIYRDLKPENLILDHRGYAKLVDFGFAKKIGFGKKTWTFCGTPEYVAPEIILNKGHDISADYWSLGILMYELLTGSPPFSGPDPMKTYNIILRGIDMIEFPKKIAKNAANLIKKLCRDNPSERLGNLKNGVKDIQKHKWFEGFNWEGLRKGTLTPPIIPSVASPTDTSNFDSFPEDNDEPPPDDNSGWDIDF

[5] = target: T3, cGMP-dependent protein kinase 1 (Homo sapiens); conditions: at 1 µM
[6] = target: T4, cGMP-dependent protein kinase 2 (Homo sapiens) (UniProt Q13237); conditions: at 0.1 µM
T4 sequence (whole entry): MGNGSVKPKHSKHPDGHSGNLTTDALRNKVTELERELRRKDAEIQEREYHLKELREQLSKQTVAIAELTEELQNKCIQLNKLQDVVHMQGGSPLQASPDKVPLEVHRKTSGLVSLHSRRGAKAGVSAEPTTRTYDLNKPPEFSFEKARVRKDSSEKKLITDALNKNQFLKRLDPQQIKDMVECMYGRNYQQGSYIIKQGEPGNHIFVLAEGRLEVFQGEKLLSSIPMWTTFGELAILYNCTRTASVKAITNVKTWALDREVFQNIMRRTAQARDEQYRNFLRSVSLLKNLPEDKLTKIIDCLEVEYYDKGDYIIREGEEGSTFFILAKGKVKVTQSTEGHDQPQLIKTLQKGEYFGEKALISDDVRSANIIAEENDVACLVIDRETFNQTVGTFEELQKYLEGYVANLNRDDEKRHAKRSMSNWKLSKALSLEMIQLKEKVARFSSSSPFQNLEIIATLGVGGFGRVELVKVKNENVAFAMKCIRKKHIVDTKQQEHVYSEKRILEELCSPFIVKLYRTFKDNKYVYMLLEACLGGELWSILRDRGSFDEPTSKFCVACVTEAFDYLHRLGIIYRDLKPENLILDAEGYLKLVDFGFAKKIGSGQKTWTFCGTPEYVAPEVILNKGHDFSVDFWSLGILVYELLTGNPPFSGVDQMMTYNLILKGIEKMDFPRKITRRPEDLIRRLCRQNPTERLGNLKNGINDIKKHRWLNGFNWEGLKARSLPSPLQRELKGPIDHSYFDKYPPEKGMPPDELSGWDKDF

[7] = target: T4, cGMP-dependent protein kinase 2 (Homo sapiens); conditions: at 1 µM
[8] = target: T5, cAMP-dependent protein kinase catalytic subunit PRKX (Homo sapiens) (UniProt P51817); conditions: at 0.1 µM
T5 sequence (whole entry): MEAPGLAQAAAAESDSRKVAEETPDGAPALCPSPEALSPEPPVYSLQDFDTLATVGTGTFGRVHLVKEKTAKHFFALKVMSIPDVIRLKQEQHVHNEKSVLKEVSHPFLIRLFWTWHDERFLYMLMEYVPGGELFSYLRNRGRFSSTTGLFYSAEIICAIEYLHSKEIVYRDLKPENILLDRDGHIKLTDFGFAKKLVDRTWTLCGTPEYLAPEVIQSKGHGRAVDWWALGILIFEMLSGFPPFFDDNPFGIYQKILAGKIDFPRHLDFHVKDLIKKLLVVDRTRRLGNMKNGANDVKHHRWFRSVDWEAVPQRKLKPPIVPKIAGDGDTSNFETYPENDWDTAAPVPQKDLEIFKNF

[9] = target: T5, cAMP-dependent protein kinase catalytic subunit PRKX (Homo sapiens); conditions: at 1 µM
[10] = target: Rho-associated protein kinase 1 (Homo sapiens) (UniProt Q13464); conditions: at 0.1 µM;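 note: values are mean percent inhibition of ROCK1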
Chain of Rho-associated protein kinase 1 (Homo sapiens) (Q13464 2-1354 limits assumed): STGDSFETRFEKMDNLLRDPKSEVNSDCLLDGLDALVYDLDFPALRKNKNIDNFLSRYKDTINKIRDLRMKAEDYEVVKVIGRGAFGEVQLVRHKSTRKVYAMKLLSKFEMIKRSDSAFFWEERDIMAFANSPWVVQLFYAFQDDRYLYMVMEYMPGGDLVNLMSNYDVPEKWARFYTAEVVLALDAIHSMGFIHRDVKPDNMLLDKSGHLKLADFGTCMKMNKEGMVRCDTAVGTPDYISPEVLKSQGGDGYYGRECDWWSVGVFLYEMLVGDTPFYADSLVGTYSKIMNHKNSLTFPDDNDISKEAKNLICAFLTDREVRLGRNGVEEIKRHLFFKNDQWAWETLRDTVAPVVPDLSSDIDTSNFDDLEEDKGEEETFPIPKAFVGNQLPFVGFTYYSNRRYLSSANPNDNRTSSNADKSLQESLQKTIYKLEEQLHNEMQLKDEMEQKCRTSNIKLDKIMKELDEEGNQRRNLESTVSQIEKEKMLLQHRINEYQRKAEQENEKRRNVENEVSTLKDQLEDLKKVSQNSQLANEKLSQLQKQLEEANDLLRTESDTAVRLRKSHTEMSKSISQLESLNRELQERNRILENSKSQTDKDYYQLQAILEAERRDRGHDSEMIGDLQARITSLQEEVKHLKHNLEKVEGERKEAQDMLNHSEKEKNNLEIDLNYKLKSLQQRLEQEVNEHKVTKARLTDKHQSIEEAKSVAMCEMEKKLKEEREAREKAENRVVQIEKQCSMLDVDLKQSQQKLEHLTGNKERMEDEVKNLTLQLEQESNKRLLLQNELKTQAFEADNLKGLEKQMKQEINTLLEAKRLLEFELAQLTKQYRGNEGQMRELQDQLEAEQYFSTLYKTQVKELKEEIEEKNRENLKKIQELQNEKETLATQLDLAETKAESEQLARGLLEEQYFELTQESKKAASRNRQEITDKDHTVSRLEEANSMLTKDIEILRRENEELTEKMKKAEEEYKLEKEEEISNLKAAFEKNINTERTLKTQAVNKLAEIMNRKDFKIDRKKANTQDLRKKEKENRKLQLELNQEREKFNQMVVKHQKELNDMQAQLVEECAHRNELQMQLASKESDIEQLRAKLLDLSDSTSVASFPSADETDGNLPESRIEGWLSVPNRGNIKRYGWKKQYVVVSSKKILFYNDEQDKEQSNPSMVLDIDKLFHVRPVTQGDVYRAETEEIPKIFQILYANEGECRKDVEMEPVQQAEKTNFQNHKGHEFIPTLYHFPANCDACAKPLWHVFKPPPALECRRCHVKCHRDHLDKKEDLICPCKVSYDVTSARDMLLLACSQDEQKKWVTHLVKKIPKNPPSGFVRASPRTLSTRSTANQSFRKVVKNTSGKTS

Row | Structure (SMILES) | inhibition [1] | inhibition [2] | inhibition [3] | inhibition [4] | inhibition [5] | inhibition [6] | inhibition [7] | inhibition [8] | inhibition [9] | inhibition [10]
1 | O=C1Nc2ccccc2/C1=C/Nc1ccc(-n2cncn2)cc1 | 6.07% | 4.94% | 6.5% | 3.06% | 5.48% | 2.51% | 14.4% | 2.56% | 7.18% | 1.71%
2 | Cc1nnc(-c2ccc(C)c(-c3ccc(C(=O)NCc4ccc(Cl)cc4)cc3)c2)o1 | -0.8% | 2.09% | -0.1% | 2.07% | 5.32% | 3.25% | 3.86% | 2.66% | 5.13% | 1.51%
3 | C[C@@H](Oc1cc(-n2cnc3ccc(OCC4CCN(C)CC4)cc32)sc1C(N)=O)c1ccccc1Cl | 12.1% | 5.81% | 12% | 3.88% | 7.13% | 3.5% | 7.56% | 1.81% | -4.06% | 2.64%
4 | Clc1ccc(CNc2nccc(-c3cnn4ncccc34)n2)cc1 | 5.34% | 0.83% | 3.93% | 2.07% | 6.09% | -0.17% | 3.68% | 0.56% | 1.41% | 0.21%
5 | c1ccc(-c2n[nH]cc2-c2ccnc(-c3ccc(OCCN4CCOCC4)cc3)c2)nc1 | 80.7% | 5.97% | 57.5% | 3.53% | 4.78% | 4.17% | 3.32% | 4.09% | 2.55% | 1.08%
6 | CS(=O)(=O)CCNCc1ccc(-c2ccc3ncnc(Nc4ccc(OCc5ccccc5)c(Br)c4)c3c2)o1 | -2.34% | -0.06% | -0.73% | 3.47% | 0.89% | 2.31% | 1.31% | 2.17% | 2.64% | 1.36%
7 | COc1ccc2ncn(-c3cc(O[C@H](C)c4ccccc4Cl)c(C(N)=O)s3)c2c1 | -2.98% | 0.19% | -0.76% | 3.47% | 3.01% | 3.48% | 4.43% | 4.11% | 1.58% | 1.76%
8 | Cc1ccc(C(=O)NC(C)C)cc1-c1ccc(C(=O)NCC2CC2)cc1 | -0.88% | -3.09% | -2.84% | -3.24% | -2.98% | -1.45% | -0.98% | -1.5% | -1.51% | -1.38%
9 | COc1ccc(-c2ccc3c(NC(=O)C4CC4)n[nH]c3n2)cc1 | 1.69% | 1.45% | 1.7% | 1.26% | 1.97% | 0.63% | 0.65% | 1.66% | 3.81% | 0.53%
10 | COc1cc(Nc2ncc(-c3ccccc3)o2)cc(OC)c1OC | -0.05% | -1.81% | -1.6% | 1.84% | 1.3% | -0.12% | 1.47% | 0.22% | 0.75% | 0.49%
11 | COc1cc(C)c(N(C)C(=O)CN(C)C)cc1Nc1nc(Nc2cccc(F)c2C(N)=O)c2cc[nH]c2n1 | -0.62% | -1.31% | 0.06% | 0.67% | 3.77% | 2.1% | 2.31% | 0.78% | -0.64% | 0.77%
12 | CN(C)c1ccc2c(c1)/C(=C/Nc1ccc(S(N)(=O)=O)cc1)C(=O)N2 | 5.28% | 3.16% | 4.44% | 2.39% | 1.76% | 1.53% | 8.65% | 0.94% | 2.58% | 0.76%
13 | COc1ccc(C2=C(N3CCc4ccccc43)C(=O)NC2=O)cc1 | 7.9% | 4.84% | 8.41% | 1.67% | 6.23% | 1.42% | 4.94% | 2.47% | 2.49% | 0.56%
14 | CCc1cccc(CC)c1/C=C/c1cncc(C(=O)NC)c1 | 7.18% | 3.3% | 7.02% | 2.74% | 2.71% | 1.38% | 1.83% | 3.9% | -1.34% | 0.87%
15 | CCS(=O)(=O)c1ccc(OC)c(Nc2ncc(-c3cccc(-c4ccccc4F)c3)o2)c1 | 1.19% | 1.19% | 1.54% | 0.11% | 3.03% | 1.57% | 2.1% | 0.93% | 0.98% | -2.02%
16 | COc1cccc(/C=N/Nc2ncnc3c2cnn3-c2cccc(OC)c2)c1 | 1.36% | 3.64% | 2.93% | 3.82% | 4.05% | 1.19% | 3.17% | 0.44% | 1.94% | 2.52%
17 | Cc1ccc(NC(=O)c2ccoc2)cc1-c1ccc(C(=O)NCC2CC2)cc1 | 3.55% | 2.92% | 2.95% | 0.89% | 1.09% | 1.21% | 1.02% | 1.5% | 0.55% | 0%
